# The source made the active and inactive calls. Unless noted, no rule for the calls is given here.
# What was measured:
# [1] = test system: Wnt5a (protein binding on small-molecule microarray); test: small molecules binding Wnt5a protein – biophysical, small-molecule microarray, 635/667 nm fluorescence, primary screen (AID 1142); details: 635 nm fluorescence, higher = more signal;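 also: fluorescence read at 667 nm with signal to noise per printed feature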
# [2] = ATP-based viability of Huh7 replicon cells – cell-based, CellTiter-Glo luminescence, basal, 48 h, cytotoxicity control for HCV replication inhibitor project, primary screen (AID 1143); details: higher = more signal, called active from +8 up or from −8 down;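 also: Huh7 hepatoma cells carrying a hepatitis C replication reporter with no stimulus; test concentration not given here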
# [3] = Pseudomonas biofilm growth suppression – PAO1 strain, BacTiter-Glo luminescence, LB-PBS, primary screen (AID 1144); details: P. aeruginosa PAO1 biofilm, 12 h, higher = more signal
# [4] = basal CRE-LacZ reporter activity in PC12 – cell-based, unstimulated, primary screen (AID 1145); details: no forskolin, luminescence, 4.5 h, higher = more signal, called active from +8 up or from −8 down
# [5] = forskolin-driven CRE-LacZ activity in PC12 – cell-based, CRE-LacZ reporter, forskolin-stimulated, primary screen (AID 1146); details: luminescence, 4.5 h, higher = more signal, called active from +8 up or from −8 down;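 also: PC12 cells with 6xCRE LacZ reporter stimulated by forskolin 10 µM; beta-galactosidase reporter signal reflecting CREB driven transcription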
# [6] = biological target: Streptavidin (Streptomyces avidinii) (UniProt P22629); test: compounds binding control protein streptavidin – biophysical, small-molecule microarray, 635/667 nm fluorescence, artefact control for SMM compound annotation, primary screen (AID 1147); details: higher = more signal;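 also: signal reflects streptavidin binding to arrayed compounds as a control protein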
# [7] = probe aInhba binding on compound microarray – biochemical, small-molecule microarray, 635/667 nm fluorescence, primary screen (AID 1148); details: higher = more signal;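 also: score merges 667nm spot fluorescence with signal-to-noise for antibody binding to printed compounds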
# Torsin-1A (Homo sapiens) [8] = biological target: Torsin-1A (Homo sapiens) (UniProt O14656); test: TOR1A wild-type binding on microarray – cell lysate, small-molecule microarray, lysate, 635/667 nm, primary screen (AID 1149); details: COS7 hTOR1A-WT lysate, 635 nm fluorescence, higher = more signal
# Torsin-1A (Homo sapiens) [9] = biological target: Torsin-1A (Homo sapiens) (UniProt O14656); test: torsin A mutant lysate binding on microarrays – cell lysate, small-molecule microarray, COS7 lysate, 635/667 nm fluorescence, primary screen (AID 1150); details: COS7 hTOR1A mutant lysate, 635 nm fluorescence, higher = more signal;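 also: score pools 667 nm emission and signal to noise measuring lysate protein binding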
# [10] = test system: Sonic hedgehog protein (Shh); test: Sonic hedgehog microarray binding compounds – biochemical, small-molecule microarray, 635/667 nm fluorescence, primary screen (AID 1151); details: 635 nm fluorescence, higher = more signal;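 also: Shh protein binding to compounds spotted on small-molecule microarray slides; score combines spot fluorescence intensity with signal-to-noise across triplicate slides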
# [11] = optical density shifts of acrAB sulA E. coli – strain DRC41, OD650, 48 h, E. coli filamentation inducer project, primary screen (AID 1152); details: higher = more signal, called active from +8 up or from −8 down;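 also: E. coli MC1000 strain DRC41 lacking acrAB efflux pump and sulA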
# [12] = probe aLefty1 binding on compound microarray – biochemical, small-molecule microarray, 635/667 nm fluorescence, primary screen (AID 1153); details: higher = more signal;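 also: score merges spot fluorescence with signal-to-noise ratio from the scanned slide images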
# [13] = plasmodial surface anion channel blockers, osmotic lysis – cell-based, P. falciparum Indochina, OD700, 1 h, primary screen (AID 1154); details: P. falciparum Indochina infected RBC osmotic lysis, higher = more signal, called active from +8 up or from −8 down
# [14] = plasmodial surface anion channel blockers, osmotic lysis – cell-based, P. falciparum Indochina, OD700, 2 h, primary screen (AID 1155);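 also: lysis reports solute entry through the parasite surface anion channel PSAC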; details: P. falciparum Indochina infected erythrocytes, higher = more signal, called active from +8 up or from −8 down
# [15] = changes in parasitized red cell lysis, either direction – P. falciparum Indochina, OD700, 3 h, PSAC antagonist project, primary screen (AID 1156); details: P. falciparum-infected erythrocytes, osmotic lysis, higher = more signal, called active from +8 up or from −8 down
# [16] = plasmodial surface anion channel blockers, osmotic lysis – cell-based, P. falciparum Indochina, OD700, 18 h, primary screen (AID 1157); details: P. falciparum Indochina infected erythrocytes, osmotic lysis OD700, 18 h; higher = more signal, called active from +8 up or from −8 down
# [17] = S6 kinase pathway phospho-S6 level changes – cell-based, A549, cytoblot, luminescence, serum-stimulated, primary screen (AID 1158); details: 5 h, higher = more signal;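 also: serum-stimulated A549 lung adenocarcinoma cells; signal is phosphorylated S6 detected by cytoblot immunostaining with HRP secondary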
# [18] = biological target: NADPH oxidase 2 (Homo sapiens) (UniProt P04839); test: compounds shifting NOX2 Amplex Red fluorescence – cell-based, HEK293-NOX2, PMA-stimulated, NOX inhibitor project, primary screen (AID 1159); details: 45 min, higher = more signal, called active from +8 up or from −8 down; also: test concentration not given here
# [19] = biological target: NADPH oxidase 4 (Homo sapiens) (UniProt Q9NPH5); test: compounds shifting NOX4 Amplex Red fluorescence – cell-based, HEK293-NOX4, tetracycline-induced, NOX inhibitor project, primary screen (AID 1160); details: HEK293-NOX4, Amplex Red H2O2 fluorescence, 45 min; higher = more signal, called active from +8 up or from −8 down
# [20] = biological target: NADPH oxidase 5 (Homo sapiens) (UniProt Q96PH1); test: compounds shifting NOX5 Amplex Red fluorescence – cell-based, HEK293-NOX5, NOX inhibitor project, primary screen (AID 1161); details: HEK293-NOX5, ionomycin, 45 min, higher = more signal
# NADPH oxidase 5 (Homo sapiens), sequence (Q96PH1 whole entry, looked up): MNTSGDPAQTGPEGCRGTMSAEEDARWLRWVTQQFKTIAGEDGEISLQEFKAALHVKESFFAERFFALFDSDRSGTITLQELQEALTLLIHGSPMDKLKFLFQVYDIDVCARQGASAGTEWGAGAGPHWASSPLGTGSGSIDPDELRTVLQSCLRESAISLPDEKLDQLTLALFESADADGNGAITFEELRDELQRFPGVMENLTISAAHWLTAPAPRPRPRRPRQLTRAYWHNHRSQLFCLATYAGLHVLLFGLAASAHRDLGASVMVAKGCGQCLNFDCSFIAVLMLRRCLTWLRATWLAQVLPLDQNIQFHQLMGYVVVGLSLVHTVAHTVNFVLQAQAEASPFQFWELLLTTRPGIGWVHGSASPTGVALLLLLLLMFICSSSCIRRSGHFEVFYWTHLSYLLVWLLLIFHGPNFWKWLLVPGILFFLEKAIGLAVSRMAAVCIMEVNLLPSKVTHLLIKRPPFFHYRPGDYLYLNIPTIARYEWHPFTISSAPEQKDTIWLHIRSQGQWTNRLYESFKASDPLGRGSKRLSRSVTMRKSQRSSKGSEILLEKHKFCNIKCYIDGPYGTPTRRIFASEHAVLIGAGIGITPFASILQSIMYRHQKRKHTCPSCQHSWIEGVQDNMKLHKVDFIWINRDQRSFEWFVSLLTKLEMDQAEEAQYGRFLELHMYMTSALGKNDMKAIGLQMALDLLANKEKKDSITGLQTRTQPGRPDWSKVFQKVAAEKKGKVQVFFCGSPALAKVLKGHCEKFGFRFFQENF
# Torsin-1A (Homo sapiens), sequence (O14656 whole entry, looked up): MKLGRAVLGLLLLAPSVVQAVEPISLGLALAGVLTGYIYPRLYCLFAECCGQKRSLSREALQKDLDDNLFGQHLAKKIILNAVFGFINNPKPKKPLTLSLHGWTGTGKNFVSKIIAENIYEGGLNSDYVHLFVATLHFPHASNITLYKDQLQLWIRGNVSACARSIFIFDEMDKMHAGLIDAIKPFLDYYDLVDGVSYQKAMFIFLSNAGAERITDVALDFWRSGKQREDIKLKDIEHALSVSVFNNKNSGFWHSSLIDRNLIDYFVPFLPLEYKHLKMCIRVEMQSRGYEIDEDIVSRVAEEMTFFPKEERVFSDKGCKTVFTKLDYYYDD
# Streptavidin (Streptomyces avidinii), sequence (P22629 whole entry, looked up): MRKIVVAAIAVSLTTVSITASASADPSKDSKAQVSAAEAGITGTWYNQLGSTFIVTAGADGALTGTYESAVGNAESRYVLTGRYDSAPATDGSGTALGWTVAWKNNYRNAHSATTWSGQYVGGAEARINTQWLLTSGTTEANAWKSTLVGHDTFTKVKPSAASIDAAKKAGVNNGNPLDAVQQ
# NADPH oxidase 2 (Homo sapiens), sequence (P04839 whole entry, looked up): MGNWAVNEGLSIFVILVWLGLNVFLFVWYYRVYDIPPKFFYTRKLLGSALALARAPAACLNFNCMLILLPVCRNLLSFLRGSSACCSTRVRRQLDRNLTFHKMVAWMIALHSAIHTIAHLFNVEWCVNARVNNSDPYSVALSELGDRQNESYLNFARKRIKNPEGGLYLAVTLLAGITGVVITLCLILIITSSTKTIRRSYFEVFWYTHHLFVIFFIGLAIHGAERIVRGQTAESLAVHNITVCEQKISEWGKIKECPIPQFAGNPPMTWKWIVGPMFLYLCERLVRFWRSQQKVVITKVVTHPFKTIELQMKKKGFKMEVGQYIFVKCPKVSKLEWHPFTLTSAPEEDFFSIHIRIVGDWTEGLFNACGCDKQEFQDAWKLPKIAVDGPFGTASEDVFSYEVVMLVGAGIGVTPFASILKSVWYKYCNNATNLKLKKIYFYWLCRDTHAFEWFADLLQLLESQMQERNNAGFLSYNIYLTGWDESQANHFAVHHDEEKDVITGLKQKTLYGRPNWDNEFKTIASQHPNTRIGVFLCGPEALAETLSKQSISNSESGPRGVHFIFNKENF
# NADPH oxidase 4 (Homo sapiens), sequence (Q9NPH5 whole entry, looked up): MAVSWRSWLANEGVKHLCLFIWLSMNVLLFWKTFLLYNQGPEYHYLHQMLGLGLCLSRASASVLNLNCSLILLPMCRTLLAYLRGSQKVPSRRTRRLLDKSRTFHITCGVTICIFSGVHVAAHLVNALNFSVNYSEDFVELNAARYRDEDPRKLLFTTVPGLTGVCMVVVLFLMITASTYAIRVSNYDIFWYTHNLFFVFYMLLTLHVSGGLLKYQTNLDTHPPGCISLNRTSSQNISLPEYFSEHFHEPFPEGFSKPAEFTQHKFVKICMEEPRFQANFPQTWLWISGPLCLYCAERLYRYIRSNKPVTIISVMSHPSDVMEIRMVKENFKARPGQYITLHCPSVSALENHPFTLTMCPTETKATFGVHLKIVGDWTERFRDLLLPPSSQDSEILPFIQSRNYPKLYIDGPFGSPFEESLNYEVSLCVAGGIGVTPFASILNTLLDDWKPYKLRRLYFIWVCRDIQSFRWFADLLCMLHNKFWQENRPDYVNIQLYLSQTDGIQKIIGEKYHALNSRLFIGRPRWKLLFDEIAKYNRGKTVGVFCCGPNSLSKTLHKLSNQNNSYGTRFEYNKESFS
SMILES,composite z-score [1],z-score [2],z-score [3],z-score [4],z-score [5],composite z-score [6],composite z-score [7],composite z-score (Torsin-1A (Homo sapiens) [8]),composite z-score (Torsin-1A (Homo sapiens) [9]),composite z-score [10],z-score [11],composite z-score [12],z-score [13],z-score [14],z-score [15],z-score [16],z-score [17],z-score [18],z-score [19],z-score [20]
CCOC(=O)[C@H]1[C@@H]2C(=O)N3CCC[C@H]3[C@H](O[Si](C(C)C)(C(C)C)C(C)C)[C@H]2C=C2CCN(S(=O)(=O)c3ccc(C)cc3)C[C@H]21,0.0328,-5.75 (inactive),0.426 (inactive),0.673 (inactive),0.986 (inactive),1.03,-0.0468,0.353,0.163,1.58,-1.12 (inactive),-0.202,5.55 (inactive),1.24 (inactive),0.216 (inactive),1.02 (inactive),0.582,0.163 (inactive),-0.264 (inactive),1.69
O=C1NC(=O)C2C1C=CC(C(O)c1cccc3ccccc13)N2Nc1ccc(Cl)cc1Cl (stereo not given),0.288,-1.96 (inactive),-0.329 (inactive),-0.14 (inactive),-0.572 (inactive),0.984,0.153,-0.616,1.01,-0.325,-1.85 (inactive),0.505,1.98 (inactive),0.994 (inactive),-2.46 (inactive),1.42 (inactive),-1.11,-1.37 (inactive),-6.34 (inactive),-3.5
O=C(NCCCCCNC(=O)/C(Cc1ccccc1)=N/O)OCc1ccccc1,-0.211,-1.82 (inactive),-1.37 (inactive),3.77 (inactive),-1.44 (inactive),0.153,-0.245,0.847,-0.013,-0.103,2 (inactive),-0.696,11 (active),-0.43 (inactive),0.003 (inactive),-2.25 (inactive),1.19,0.53 (inactive),0.0195 (inactive),-1.35
CCC(CC)C(O)C1C=CC2C(=O)N(c3ccccc3)C(=O)C2N1Nc1ccc(C(C)C)cc1 (stereo not given),0.578,-0.382 (inactive),-0.0181 (inactive),-0.136 (inactive),-0.156 (inactive),0.792,-0.0021,0.393,0.41,-0.0854,-0.636 (inactive),0.501,1.46 (inactive),1.19 (inactive),0.741 (inactive),0.801 (inactive),-0.463,-0.743 (inactive),-4.43 (inactive),-3.75
CCOC(=O)C1=CC[C@@H](c2cccc(Cl)c2)N(S(=O)(=O)c2ccc(C)cc2)C1,-0.159,-5.08 (inactive),-0.06 (inactive),-0.574 (inactive),0.132 (inactive),0.449,0.0173,0.176,0.193,-0.327,0.065 (inactive),0.0166,2.31 (inactive),-0.389 (inactive),-0.423 (inactive),-1.89 (inactive),1.02,0.201 (inactive),-0.927 (inactive),-0.736
CCCC[C@@H](O)C1=C(COc2ccccc2)C[C@H]2C(=O)N(C)C(=O)[C@H]2[C@H]1CO,-0.339,-1.22 (inactive),-1.24 (inactive),2.49 (inactive),-0.94 (inactive),-0.803,-0.102,-0.631,0.596,0.406,2.41 (inactive),-0.274,4.68 (inactive),-0.35 (inactive),0.241 (inactive),-1.53 (inactive),1.56,-0.69 (inactive),0.449 (inactive),0.187
CCCCN1CC=CC23O[C@@H]4/C=C\CCC(C)OC(=O)C4[C@H]2C(=O)N(C(CO)C(C)C)[C@@H]3C1=O (stereo not given in full),-0.0931,0.415 (inactive),0.524 (inactive),-0.895 (inactive),-0.651 (inactive),-0.271,-0.128,0.624,0.517,1.42,-0.0695 (inactive),0.13,1.65 (inactive),-0.361 (inactive),0.826 (inactive),0.406 (inactive),1.81,1.4 (inactive),-0.506 (inactive),2.14
CO[C@H]1O[C@H](CO)[C@@H](OC(=O)Nc2ccccc2-c2ccccc2)[C@H](OC(=O)Nc2ccc3c(c2)OCO3)[C@H]1OC(=O)Nc1ccc2c(c1)OCO2,0.35,-1.48 (inactive),-0.158 (inactive),0.792 (inactive),-0.97 (inactive),0.144,0.271,0.5,0.723,1.42,1.27 (inactive),0.809,6.03 (inactive),1.08 (inactive),0.52 (inactive),0.666 (inactive),-0.0053,-2.21 (inactive),-1.18 (inactive),-2.42

# From PubChem BioAssay
